We go through four compounds from PubChem BioAssay.

Active and inactive are the calls of the source. Unless noted, no rule for the calls is given here.

Experiment [1] relates to Wnt5a (protein binding on small-molecule microarray). The experiment in a line: Wnt5a binders on small-molecule microarray, primary screen, biophysical, 635/667 nm fluorescence (AID 1142).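 Also: fluorescence read at 667 nm with signal to noise per printed feature.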 The conditions noted are these: 635 nm fluorescence, higher = more signal.
Experiment [2] is described as follows: cell viability in Huh7 cells, primary screen, cytotoxicity control for HCV replication inhibitor project, CellTiter-Glo luminescence, basal, 48 h (AID 1143).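 Also: Huh7 hepatoma cells carrying a hepatitis C replication reporter with no stimulus; test concentration not given here.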 The conditions noted are these: Huh7 HCV replicon, higher = more signal, called active from +8 up or from −8 down. (In ATP-based viability assays light output follows the ATP content of the culture.)
Experiment [3] in a line: P. aeruginosa biofilm formation inhibitors, primary screen, PAO1 strain, BacTiter-Glo luminescence, LB-PBS (AID 1144). Conditions: 12 h, higher = more signal.
Experiment [4] is described as follows: CREB reporter modulators without forskolin, primary screen, cell-based, PC12, CRE-LacZ reporter, unstimulated (AID 1145). The conditions noted are these: no forskolin, luminescence, 4.5 h, higher = more signal, called active from +8 up or from −8 down.
Experiment [5] can be described thus: CREB reporter modulators under forskolin, primary screen, cell-based, PC12, CRE-LacZ reporter, forskolin-stimulated (AID 1146).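 Also: PC12 cells with 6xCRE LacZ reporter stimulated by forskolin 10 µM; beta-galactosidase reporter signal reflecting CREB driven transcription.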 Conditions: luminescence, 4.5 h, higher = more signal, called active from +8 up or from −8 down.
In experiment [6] the target is Streptavidin (Streptomyces avidinii) (UniProt P22629). The experiment in a line: streptavidin binders on small-molecule microarray, primary screen, artefact control for SMM compound annotation, biophysical, 635/667 nm fluorescence (AID 1147).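 Also: signal reflects streptavidin binding to arrayed compounds as a control protein.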 Conditions: streptavidin binding, higher = more signal.
Experiment [7] is described as follows: small-molecule binders of probe aInhba, primary screen, biochemical, small-molecule microarray, 635/667 nm fluorescence (AID 1148).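 Also: score merges 667nm spot fluorescence with signal-to-noise for antibody binding to printed compounds.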 The conditions noted are these: higher = more signal.
Experiment [8] has as its target Torsin-1A (Homo sapiens) (UniProt O14656). The experiment in a line: torsin A binders from cell lysate, primary screen, small-molecule microarray, wild-type, 635/667 nm (AID 1149). Conditions: COS7 hTOR1A-WT lysate, 635 nm fluorescence, higher = more signal.
The target is the same in experiment [9]. In words: small-molecule binders of mutant TOR1A in lysate, primary screen, cell lysate, small-molecule microarray, COS7 lysate, 635/667 nm fluorescence (AID 1150).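 Also: score pools 667 nm emission and signal to noise measuring lysate protein binding.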 Conditions: COS7 hTOR1A mutant lysate, 635 nm fluorescence, higher = more signal.
For experiment [10], the system named is Sonic hedgehog protein (Shh). The experiment in a line: small-molecule binders of Shh protein, primary screen, biochemical, small-molecule microarray, 635/667 nm fluorescence (AID 1151).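 Also: Shh protein binding to compounds spotted on small-molecule microarray slides; score combines spot fluorescence intensity with signal-to-noise across triplicate slides.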 Conditions: small-molecule microarray binding, 635 nm fluorescence; higher = more signal.
A short description of experiment [11]: E. coli DRC41 culture turbidity changes, primary screen, E. coli filamentation inducer project, strain DRC41, OD650, 48 h (AID 1152).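 Also: E. coli MC1000 strain DRC41 lacking acrAB efflux pump and sulA.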 Conditions: E. coli DRC41 (acrAB sulA), higher = more signal, called active from +8 up or from −8 down.
The nature of experiment [12]: small-molecule binders of probe aLefty1, primary screen, biochemical, small-molecule microarray, 635/667 nm fluorescence (AID 1153).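 Also: score merges spot fluorescence with signal-to-noise ratio from the scanned slide images.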 Conditions: higher = more signal.
Experiment [13] can be described thus: PSAC antagonists in infected red cells, primary screen, cell-based, P. falciparum Indochina, OD700, 1 h (AID 1154). Conditions: P. falciparum Indochina infected RBC osmotic lysis, higher = more signal, called active from +8 up or from −8 down.
A short description of experiment [14]: PSAC antagonists in infected red cells, primary screen, cell-based, P. falciparum Indochina, OD700, 2 h (AID 1155).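 Also: lysis reports solute entry through the parasite surface anion channel PSAC; channel blockers reduce lysis of infected cells.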 The conditions noted are these: P. falciparum Indochina infected erythrocytes, osmotic lysis OD700; higher = more signal, called active from +8 up or from −8 down.
A short description of experiment [15]: osmotic lysis modulators in infected erythrocytes, primary screen, PSAC antagonist project, cell-based, P. falciparum Indochina, OD700, 3 h (AID 1156). Conditions: higher = more signal, called active from +8 up or from −8 down.
Experiment [16] is described as follows: PSAC antagonists in infected red cells, primary screen, cell-based, P. falciparum Indochina, OD700, 18 h (AID 1157). Conditions: P. falciparum Indochina infected erythrocytes, osmotic lysis OD700, 18 h; higher = more signal, called active from +8 up or from −8 down.
Experiment [17] can be described thus: modulators of S6 phosphorylation in cells, primary screen, cell-based, A549, cytoblot, luminescence, serum-stimulated (AID 1158).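 Also: serum-stimulated A549 lung adenocarcinoma cells; signal is phosphorylated S6 detected by cytoblot immunostaining with HRP secondary.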 Conditions: A549 phospho-S6 cytoblot, 5 h, higher = more signal.
In experiment [18] the target is NADPH oxidase 2 (Homo sapiens) (UniProt P04839). In words: NOX2-dependent H2O2 signal modulators, primary screen, NOX inhibitor project, cell-based, HEK293-NOX2, PMA-stimulated, Amplex Red fluorescence (AID 1159). Also: test concentration not given here. Conditions: 45 min, higher = more signal, called active from +8 up or from −8 down.
Experiment [19] concerns the target NADPH oxidase 4 (Homo sapiens) (UniProt Q9NPH5). The experiment in a line: NOX4-dependent H2O2 signal modulators, primary screen, NOX inhibitor project, cell-based, HEK293-NOX4, tetracycline-induced, Amplex Red fluorescence (AID 1160). The conditions noted are these: 45 min, higher = more signal, called active from +8 up or from −8 down.
In experiment [20] the target is NADPH oxidase 5 (Homo sapiens) (UniProt Q96PH1). In words: NOX5-dependent H2O2 signal modulators, primary screen, NOX inhibitor project, cell-based, HEK293-NOX5, Amplex Red fluorescence (AID 1161). The conditions noted are these: HEK293-NOX5, ionomycin, 45 min, higher = more signal.
NADPH oxidase 5 (Homo sapiens), sequence (Q96PH1 whole entry, looked up): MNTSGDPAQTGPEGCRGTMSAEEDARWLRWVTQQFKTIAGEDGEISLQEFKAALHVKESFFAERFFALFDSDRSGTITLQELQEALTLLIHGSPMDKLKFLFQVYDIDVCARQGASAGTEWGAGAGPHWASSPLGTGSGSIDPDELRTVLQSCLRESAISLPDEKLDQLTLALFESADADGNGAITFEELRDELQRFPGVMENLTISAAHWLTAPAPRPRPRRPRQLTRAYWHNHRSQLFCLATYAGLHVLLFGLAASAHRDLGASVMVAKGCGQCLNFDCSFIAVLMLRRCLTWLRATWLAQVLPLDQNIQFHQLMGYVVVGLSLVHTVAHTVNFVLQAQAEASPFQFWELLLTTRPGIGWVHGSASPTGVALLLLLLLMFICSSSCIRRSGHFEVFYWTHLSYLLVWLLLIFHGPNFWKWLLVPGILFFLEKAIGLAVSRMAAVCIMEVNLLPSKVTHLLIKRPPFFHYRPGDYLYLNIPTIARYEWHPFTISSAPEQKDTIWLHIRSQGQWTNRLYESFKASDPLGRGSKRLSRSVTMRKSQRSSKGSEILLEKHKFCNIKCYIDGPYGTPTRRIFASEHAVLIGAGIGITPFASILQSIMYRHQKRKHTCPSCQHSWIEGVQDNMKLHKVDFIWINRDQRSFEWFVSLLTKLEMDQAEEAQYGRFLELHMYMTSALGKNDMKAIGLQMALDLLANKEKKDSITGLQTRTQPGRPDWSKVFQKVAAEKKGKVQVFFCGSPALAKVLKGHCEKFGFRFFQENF

Torsin-1A (Homo sapiens), sequence (O14656 whole entry, looked up): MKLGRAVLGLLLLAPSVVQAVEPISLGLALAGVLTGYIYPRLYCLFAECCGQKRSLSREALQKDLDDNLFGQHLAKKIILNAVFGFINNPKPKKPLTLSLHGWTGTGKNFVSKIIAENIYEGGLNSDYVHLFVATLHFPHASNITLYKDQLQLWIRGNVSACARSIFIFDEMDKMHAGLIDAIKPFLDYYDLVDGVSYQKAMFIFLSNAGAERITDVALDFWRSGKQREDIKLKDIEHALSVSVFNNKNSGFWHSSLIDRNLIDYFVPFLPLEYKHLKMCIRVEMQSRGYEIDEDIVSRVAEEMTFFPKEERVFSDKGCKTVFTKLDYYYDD
Streptavidin (Streptomyces avidinii), sequence (P22629 whole entry, looked up): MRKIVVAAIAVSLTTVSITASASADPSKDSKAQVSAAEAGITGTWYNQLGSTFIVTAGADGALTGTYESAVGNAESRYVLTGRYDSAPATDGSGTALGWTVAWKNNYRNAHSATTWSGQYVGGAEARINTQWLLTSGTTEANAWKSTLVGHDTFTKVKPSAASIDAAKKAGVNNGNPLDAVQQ
NADPH oxidase 4 (Homo sapiens), sequence (Q9NPH5 whole entry, looked up): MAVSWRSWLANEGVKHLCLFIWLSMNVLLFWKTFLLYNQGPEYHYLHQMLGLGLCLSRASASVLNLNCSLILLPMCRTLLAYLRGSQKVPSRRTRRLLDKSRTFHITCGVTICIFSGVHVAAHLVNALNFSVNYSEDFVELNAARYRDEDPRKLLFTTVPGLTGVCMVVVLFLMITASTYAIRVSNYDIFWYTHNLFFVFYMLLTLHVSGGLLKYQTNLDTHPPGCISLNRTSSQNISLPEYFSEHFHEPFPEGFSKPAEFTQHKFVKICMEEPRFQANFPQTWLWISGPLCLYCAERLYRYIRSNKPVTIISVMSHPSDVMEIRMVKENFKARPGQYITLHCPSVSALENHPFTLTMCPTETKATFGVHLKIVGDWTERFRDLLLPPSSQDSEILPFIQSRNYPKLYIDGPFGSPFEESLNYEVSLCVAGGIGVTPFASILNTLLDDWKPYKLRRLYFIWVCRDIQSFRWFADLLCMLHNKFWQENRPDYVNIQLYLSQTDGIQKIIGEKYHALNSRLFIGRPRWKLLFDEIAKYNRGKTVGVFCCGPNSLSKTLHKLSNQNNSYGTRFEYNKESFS
NADPH oxidase 2 (Homo sapiens), sequence (P04839 whole entry, looked up): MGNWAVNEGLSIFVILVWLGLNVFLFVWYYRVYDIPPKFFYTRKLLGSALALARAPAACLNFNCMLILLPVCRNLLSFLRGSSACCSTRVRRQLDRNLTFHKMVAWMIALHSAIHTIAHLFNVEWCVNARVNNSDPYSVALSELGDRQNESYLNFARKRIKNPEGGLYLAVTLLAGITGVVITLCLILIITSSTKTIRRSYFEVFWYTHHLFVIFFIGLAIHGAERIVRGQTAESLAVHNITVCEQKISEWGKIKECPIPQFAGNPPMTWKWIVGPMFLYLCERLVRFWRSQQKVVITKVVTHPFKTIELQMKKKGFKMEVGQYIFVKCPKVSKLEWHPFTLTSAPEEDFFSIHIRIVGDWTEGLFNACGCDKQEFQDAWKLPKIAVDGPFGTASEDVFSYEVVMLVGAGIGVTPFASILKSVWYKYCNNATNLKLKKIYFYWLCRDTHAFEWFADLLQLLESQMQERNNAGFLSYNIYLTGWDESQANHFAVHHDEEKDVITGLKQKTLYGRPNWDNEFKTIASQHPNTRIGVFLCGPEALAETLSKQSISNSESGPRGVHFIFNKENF

As to `O=C1C2C=CC(C(O)c3cccs3)N(Nc3ccc([N+](=O)[O-])cc3)C2C(=O)N1c1ccccc1` (stereo not given), the composite z-score is 0.0001 in experiment [1]; 0.46 in experiment [6]; -0.0791 in experiment [7]; -0.236 with Torsin-1A (Homo sapiens) [8]; 0.303 in the experiment with Torsin-1A (Homo sapiens) [9]; -0.441 in [10]. For the same compound, the composite z-score in [12] was -0.105. Moreover, the z-score in [2] was 0.0886 (inactive); in experiment [3] it was 0.461 (inactive); in experiment [4], -0.685 (inactive); in experiment [5] it was -0.275 (inactive); in [11] it was -0.46 (inactive); in experiment [13] it was 8.61 (active). Further, the z-score was 1.43 (inactive) in experiment [14]; 1.75 (inactive) in [15]; 0.753 (inactive) in experiment [16]; -0.772 in experiment [17]; -0.437 (inactive) in experiment [18]; -2.75 (inactive) in experiment [19]. Further, the z-score in [20] was -1.55.

Turning to `COc1ccc([Si](C)(C)[C@@H]2[C@@H](CC(=O)N3Cc4ccccc4C[C@H]3CO)O[C@]3(C(=O)N(Cc4ccc(N5CCOC5=O)cc4)c4ccccc43)[C@H]2C)cc1`, the composite z-score in experiment [1] was -0.0088; in experiment [6] it was -0.0492; in [7] it was -0.128; with Torsin-1A (Homo sapiens) [8], 0.438; with Torsin-1A (Homo sapiens) [9], 0.702; in experiment [10] it was 1.96. In experiment [12], this compound had a composite z-score of -0.0868. Moreover, the z-score in experiment [2] was -4.75 (inactive); in experiment [3] it was -0.081 (inactive); in experiment [4], 0.949 (inactive); in experiment [5], -0.888 (inactive); in experiment [11] it was 0.378 (inactive); in [13], 8.18 (active). Also, the z-score in experiment [14] was 1.59 (inactive); in experiment [15] it was 0.374 (inactive); in experiment [16] it was 0.892 (inactive); in [17] it was 0.982; in [18], 0.393 (inactive); in experiment [19], 1.15 (inactive). This compound yielded a z-score in [20] of 1.88.

Consider `COCCOC(=O)N1C(=O)[C@@]2(c3cc(C#CC4(O)CCCCCC4)ccc31)[C@H](c1ccc(O)cc1)N1[C@H](c3ccccc3)[C@H](c3ccccc3)OC(=O)[C@H]1[C@@H]2C(=O)N1CCCCCCC1`, for which the composite z-score in experiment [1] is 0.357; in experiment [6], -0.215; in [7], -0.0631; with Torsin-1A (Homo sapiens) [8], 0.123; in the experiment with Torsin-1A (Homo sapiens) [9] it was 0.275; in [10], 1.09. In addition, in experiment [12], the composite z-score turned out to be 1.08. Further, the z-score in experiment [2] was -0.844 (inactive); in [3], 0.887 (inactive); in experiment [4], 0.484 (inactive); in [5], -0.125 (inactive); in experiment [11] it was 0.341 (inactive); in [13], 1.13 (inactive). For the same compound, the z-score was 0.928 (inactive) in experiment [14]; 0.0786 (inactive) in experiment [15]; 0.166 (inactive) in experiment [16]; -0.363 in experiment [17]; 1.61 (inactive) in experiment [18]; 0.0838 (inactive) in experiment [19]. Moreover, in experiment [20], the z-score is 1.41.

Turning to `CN1C(=O)C2C(C3CC3)C=C3CN(Cc4cccc(Cl)c4)[C@@H]([C@@H](O)Cc4ccccc4)C3C2C1=O` (stereo not given in full), the composite z-score in [1] is -0.103; in [6], 0.599; in experiment [7], -0.0221; with Torsin-1A (Homo sapiens) [8], 0.667; with Torsin-1A (Homo sapiens) [9], 0.342; in experiment [10], 1.78. In addition, in experiment [12], the composite z-score is 0.2. In addition, the z-score in experiment [2] is -1.85 (inactive); in experiment [3], -0.0257 (inactive); in experiment [4], 5.58 (inactive); in experiment [5], 0.349 (inactive); in [11], 1.14 (inactive); in experiment [13], 8.18 (active). Also, the z-score is 1.25 (inactive) in [14]; 1.57 (inactive) in experiment [15]; 0.918 (inactive) in experiment [16]; 0.775 in [17]; -0.38 (inactive) in experiment [18]; 0.0765 (inactive) in experiment [19]. This compound displayed a z-score in experiment [20] of 0.168.
